Results: PubChem BioAssay (NCATS)
Records with an inconclusive call do not appear. A number with no mark means an inactive call. The source made the active and inactive calls. Calls come from the whole dose curve; as a rule, active = well fitted curve in the direction sought with a large enough effect; inconclusive = small, poorly fitted or top-dose-only effect, or another doubt; inactive = no such curve, though single readings can be large; an effect the other way counts as inactive or inconclusive.

How the values were obtained:
SKOV3 = assay: Primary qHTS to identify gynecologic anti-cancer compounds using libraries of approved drugs and bioactive compounds (AID 1345084); settings: Gynecologic cancer cell panel viability, ATPlite luminescence, 48 h; series mostly up to 57.5 µM; note: nearly all actives have a fitted effect of over 55% in size
In short: (§1)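 Cells, 1,000 per well, were allowed to settle for 16 h at 37 C before compound addition. Five concentrations were tested for 48 h, and viability was read by ATPlite luminescence after 15 min at room temperature.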

[1] = qHTS assay to identify inhibitors of the type 1 interferon - major histocompatibility complex class I in skeletal muscle: Counter screen cell viability and HiBit confirmation (AID 1347412); settings: iHSKM muscle cells + IFN-b, HiBiT or CellTiter-Glo, 24 h; for activity change, negative = inhibition: Viability, at 45.9 µM (top of the series); for Potency: HiBiT; for all read-outs here: nearly all actives have a fitted effect of over 60% in size
In short: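 Human myoblast knock-in line, 4.0 ng/ml IFN-beta stimulation, 24 h compound treatment. Endpoints: HiBiT lytic luminescence (HLA-B level) and CellTiter Glo (ATP). Dosing 12 concentrations, 3-fold steps, 46 uM highest final.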

Tov112D = assay: Primary qHTS to identify gynecologic anti-cancer compounds using libraries of approved drugs and bioactive compounds (AID 1345084); settings: Gynecologic cancer cell panel viability, ATPlite luminescence, 48 h; series mostly up to 57.5 µM; note: nearly all actives have a fitted effect of over 55% in size
In short: as §1

Tov-21-G = assay: as above; settings: Gynecologic cancer cell panel viability, ATPlite luminescence, 48 h; series mostly up to 57.5 µM
In short: as §1

[2] = Drug repurposing screens with cells derived from glioblastoma tumor samples (AID 1345199); settings: GBM patient neurospheres viability, ATP luminescence, 48 h; note: nearly all actives have a fitted effect of over 40% in size
In short: (§2)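 Four patient lines of CD133+ GBM neurospheres were screened at several concentrations; hits were retested in those lines plus three slower-growing GBM lines, using 48-hour treatment and ATP-based viability.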

astro = assay: as above; settings: viability, ATP luminescence, 48 h; series mostly up to 91.6 µM
In short: as §2
% is set by controls: 0 for no effect and ±100 for the full control effect; potency is the fitted concentration of half-maximal effect.

For `Cn1cncc1C(N)(c1ccc(Cl)cc1)c1ccc2c(c1)c(-c1cccc(Cl)c1)cc(=O)n2C` (configuration not stated), the Potency (SKOV3) was “inactive” and the activity change, negative = inhibition [1] was -22.3%.
For `CC(=O)OC12COC1CC(O)C1(C)C(=O)C(O)C3=C(C)C(OC(=O)C(O)C(NC(=O)OC(C)(C)C)c4ccccc4)CC(O)(C(OC(=O)c4ccccc4)C21)C3(C)C` (configuration not stated), the Potency (SKOV3) was “inactive” and the Potency (Tov112D) was “inactive”.
In the case of `CN(CCc1ccc(Nc2ncc(-c3cccnc3)s2)cc1)Cc1ccccc1`, the Potency (Tov-21-G) is reported as “inactive” and the Potency (Tov112D) is reported as “inactive”.
With `OCC1OC(Oc2cc(O)cc(/C=C/c3ccc(O)cc3)c2)C(O)C(O)C1O` (configuration not stated) the Potency (SKOV3) was “inactive” and the Potency (Tov112D) was “inactive”.
In the case of `CC(C)[N+]1(C)C2CCC1CC(OC(=O)C(CO)c1ccccc1)C2` (configuration not stated), the Potency (Tov-21-G) is reported as “inactive” and the Potency (Tov112D) is reported as “inactive”.
For `Cc1ccc(C(=O)Nc2noc3ccccc23)cc1`, the Potency (Tov-21-G) was 28.2 µM (active) and the Potency (Tov112D) was 28.2 µM (active).
With `CC(=O)O[C@H]1C(=O)[C@@]2(C)[C@H]([C@H](OC(=O)c3ccccc3)[C@]3(O)C[C@H](OC(=O)[C@H](O)[C@@H](NC(=O)c4ccccc4)c4ccccc4)C(C)=C1C3(C)C)[C@]1(OC(C)=O)CO[C@@H]1C[C@@H]2O` the activity change, negative = cytotoxicity (SKOV3) was 0% [at 11.6 µM], the activity, negative = cell killing ([2]; at 45.9 µM (top of the series), tumour line B) was -12.5% and the Potency ([2]; tumour line A) was 31.6 µM (active). For the same compound, the Potency ([2]; tumour line D) was 0.1 µM (active) and the Potency (astro) was 39.8 µM (active).
With `Cc1ccccc1-n1c([C@H](C)Nc2nc(N)nc3nc[nH]c23)nc2cccc(C)c2c1=O` the Potency (SKOV3) was “inactive” and the Potency (Tov112D) was “inactive”.
For `C=C(C)C(=O)O[C@H]1CC2=CC(C/C(C)=C\[C@H]3OC(=O)C(=C)[C@H]13)OC2=O` (some centres not stated), the Potency (SKOV3) was “inactive” and the Potency (Tov112D) was “inactive”.
For `COc1ccc(Oc2cc(C)c(-c3csc(NC(=O)c4ccncc4)n3)c(C)c2)cc1`, the Potency (SKOV3) was 1 µM (active) and the Potency (Tov112D) was “inactive”.
`O=C(O)C1CN(Cc2ccc(-c3nc4cc(Cc5ccccc5F)ccc4s3)c(F)c2)C1` gave an activity change, negative = cytotoxicity (Tov-21-G) of 0.219% [at 11.6 µM] and an activity change, negative = cytotoxicity (Tov112D) of 10.6% [at 11.6 µM].
In the case of `C=C1C(=O)OC2C1CCC(=C)C1CC(OC(C)=O)C(=C)C12` (configuration not stated), the Potency (SKOV3) is reported as “inactive” and the Potency (Tov112D) is reported as “inactive”.
In the case of `COC(=O)C1(C)c2[nH]c3ccccc3c2CCN1C(=O)CCl` (configuration not stated), the Potency (Tov-21-G) is reported as 22.4 µM (active).
With `Cn1cc(S(=O)(=O)c2ccc(Cl)cc2)c2cccc(N3CCNCC3)c21` the Potency (Tov-21-G) was 20 µM (active) and the Potency (Tov112D) was 28.2 µM (active).
For `O=C1C=CC2OC(c3ccccc3)C(O)C2O1` (configuration not stated), the Potency (SKOV3) was “inactive” and the Potency (Tov112D) was “inactive”.
With `CC(=O)NCC(=O)N1C2CCC1c1cc(Nc3ncc(C(F)(F)F)c(NC4CCC4)n3)ccc12` (configuration not stated) the Potency (Tov-21-G) was 8.91 µM (active).
In the case of `COc1ncc(Nc2ncc([C@H](C)N3CCN(S(C)(=O)=O)CC3)cc2-c2nc(C)nc(N)n2)cc1F`, the Potency (SKOV3) is reported as 2.82 µM (active) and the Potency (Tov112D) is reported as “inactive”.
In the case of `CCCCNc1ncc2c(-c3ccc(F)cc3)nn(CC3CCC(N)CC3)c2n1` (configuration not stated), the Potency (Tov-21-G) is reported as 7.94 µM (active).
In the case of `Cc1ccccc1C#Cc1ccc(CCC(=O)O)cc1`, the Potency (Tov-21-G) is reported as 17.8 µM (active).
In the case of `CCC1=CC2CN(C1)Cc1c([nH]c3ccccc13)[C@@](C(=O)OC)(c1cc3c(cc1OC)N(C)[C@H]1[C@@](O)(C(=O)OC)[C@H](OC(C)=O)[C@]4(CC)C=CCN5CC[C@]31[C@@H]54)C2` (some centres not stated), the Potency (Tov-21-G) is reported as 0.0891 µM (active) and the Potency (Tov112D) is reported as 0.0708 µM (active).
With `CNS(=O)(=O)c1ccccc1Nc1nc(Nc2ccc(N3CCN(C)CC3)cc2OC)ncc1Cl` the Potency (SKOV3) was 3.55 µM (active) and the Potency (Tov112D) was 10 µM (active).
With `Cc1[nH]nc(C(F)(F)F)c1Cc1sc2c(c1C(=O)N1C[C@](C)(O)CO1)c(=O)n(C)c(=O)n2C(C)C` the Potency (Tov-21-G) was “inactive” and the Potency (Tov112D) was “inactive”.
In the case of `O=C(c1cn(Cc2cncn2Cc2ccc(Br)cc2)cc1-c1cccc2ccccc12)N1CCOCC1`, the Potency (SKOV3) is reported as 17.8 µM (active) and the Potency (Tov112D) is reported as “inactive”.
In the case of `CN(C)C/C=C/C(=O)Nc1cc2c(Nc3ccc(F)c(Cl)c3)ncnc2cc1OC1CCOC1` (configuration not stated), the Potency (Tov-21-G) is reported as 5.62 µM (active).
With `CCOc1cc(C(=O)N2CCC(N3CCN(C)CC3)CC2)ccc1Nc1ncc2c(n1)N(C1CCCC1)c1ccccc1C(=O)N2C` the Potency (SKOV3) was 35.5 µM (active), the Potency (Tov112D) was “inactive” and the Potency [1] was 12.5 µM (active). It also gave an activity change, negative = inhibition [1] of -25.1%.
In the case of `C[C@H]1[C@H](O)O[C@@H]2O[C@@]3(C)CC[C@H]4[C@H](C)CC[C@@H]1[C@@]24OO3`, the Potency (Tov-21-G) is reported as 28.2 µM (active).
For `COc1cc2ncnc(Nc3ccc(F)c(Cl)c3)c2cc1NC(=O)/C=C/CN1CCCCC1`, the Potency (SKOV3) was 10 µM (active) and the Potency [1] was 19.8 µM (active).
In the case of `CC1(C)CC(=O)C2=C(C1)NC(=S)NC2c1cccc(O)c1` (configuration not stated), the Potency (Tov-21-G) is reported as 1.26 µM (active) and the Potency (Tov112D) is reported as 0.891 µM (active).
In the case of `COc1ccc(-c2cnc3ccc(NCc4ccc(S(N)(=O)=O)cc4)nn23)cc1OC`, the Potency (Tov-21-G) is reported as “inactive” and the Potency (Tov112D) is reported as “inactive”.
